# Reference: the supplement of paper PMC9433436
# ± gives the standard deviation of the averaged measurements. Over roughly 4,100 sequences, “relative kcat/Km (krel) vs genomic leader AAAGAU” has its median near 1.7; the highest 2% begin near 6.5. What follows is part of a selection rich in the highest values, with near analogues and random picks from the rest.
# Molecular target: T1, E. coli RNase P holoenzyme (M1 P RNA + rnpA protein) (UniProt P0A7Y8)
# T1 sequence: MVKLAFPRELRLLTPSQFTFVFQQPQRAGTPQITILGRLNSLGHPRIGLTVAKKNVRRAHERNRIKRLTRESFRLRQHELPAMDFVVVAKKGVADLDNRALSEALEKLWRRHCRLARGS
# Assay: relative kcat/Km (krel) vs genomic leader AAAGAU (relative (reference leader = 1)); higher = faster RNase P cleavage
# Protocol: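 HTS-Kin: a pool of ptRNA-Met (21C construct) with all 4096 combinations of 5' leader nucleotides N(-6) to N(-1) was processed in vitro by E. coli RNase P (P RNA + rnpA/C5 protein) under multiple-turnover conditions at 37 C, pH 8, 17.5 mM MgCl2. Residual substrate was Illumina-sequenced at several fractions reacted, and relative kcat/Km (krel) was computed by internal competition kinetics, calibrated to the genomic leader (AAAGAU = 1). The listed hexamer is the varied N(-6)..N(-1) leader (DNA letters), and it sits between a fixed 5' stem-loop flank (GCAUGCACGAAAGUGCGUGCUAUGAA) and the mature tRNA-Met starting GGCUACGUAGCUCAGUUGG. Two technical replicates are averaged.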
# [1] = fraction of substrate reacted: ~9-10% (9.79% repeat 1, 9.1% repeat 2)
# [2] = fraction of substrate reacted: ~13-16% (15.68% repeat 1, 13.17% repeat 2)
# [3] = fraction of substrate reacted: ~26-29% (28.66% repeat 1, 26.4% repeat 2)
Sequence,relative kcat/Km [1],relative kcat/Km [2],relative kcat/Km [3]
CATTCA,2.03 ± 0.96,2.26 ± 0.27,2.76 ± 0.83
TGTCAC,3.25 ± 2.2,4.8 ± 0.85,7.18 ± 3
GTCACG,–,1.84 ± 0.86,3.97 ± 0.54
CAACAG,–,–,1 ± 0.52
AATCAT,3.17 ± 2,2.88 ± 0.24,4.38 ± 1.7
TGCATC,2.12 ± 1.2,1.5 ± 0.48,2.05 ± 0.7
ACCTAA,2.83 ± 0.76,4.49 ± 0.31,6.74 ± 2.3
TAACCG,–,–,0.9 ± 0.51
TTGCCT,1.95 ± 0.52,1.33 ± 0.068,2.09 ± 0.58
GGGGAT,–,–,1.93 ± 1.9
TACTAA,5.23 ± 2.7,6.48 ± 0.54,8.92 ± 3.4
CAGTGA,1.48 ± 0.7,2.14 ± 0.58,3.05 ± 0.86
CTCCCC,2.43 ± 0.053,3.34 ± 1,4.73 ± 2.2
CTCTCG,1.91 ± 1.5,1.68 ± 0.37,3.31 ± 0.37
CGATAC,3.25 ± 1.4,4.04 ± 1,5.79 ± 2.4
GGCGCA,1.73 ± 0.44,2 ± 1.2,3.02 ± 1.3
GTCAGA,3.33 ± 0.28,5.57 ± 1.1,9.06 ± 3.4
ACGCTA,1.05 ± 0.29,0.572 ± 0.17,1.74 ± 0.51
TTCCTC,4.47 ± 1.9,5.25 ± 0.81,6.88 ± 2.5
CACGCT,1.83 ± 0.24,2.25 ± 0.6,3.03 ± 0.94
GGAAGA,2.26 ± 0.31,2.24 ± 0.41,3.83 ± 0.61
AAATAA,2.68 ± 1.5,2.92 ± 0.98,3.44 ± 1.2
CACTGC,3.89 ± 1.6,4.53 ± 1.3,6.06 ± 1.9
TGAGGA,0.562 ± 0.032,–,1.42 ± 0.78
AGAAAG,1.38 ± 1.3,1.14 ± 0.7,2.2 ± 0.47
GCAAAT,2.24 ± 0.9,2.01 ± 0.39,1.93 ± 0.58

Sequence,relative kcat/Km [1],relative kcat/Km [2],relative kcat/Km [3]
CGTTAT,4.04 ± 1,5.58 ± 1.3,8.08 ± 3.4
AGATGT,0.906 ± 0.45,–,1.84 ± 1.7
ACCGGT,–,–,1.78 ± 1.1
GATTGA,2.31 ± 0.22,3.98 ± 1.1,4.96 ± 2.3
TTCTGT,–,–,2.43 ± 1.9
TAAAGA,1.01 ± 0.34,1.61 ± 0.79,3.01 ± 1.7
TACAGT,–,–,2.94 ± 2.7
CCCGAA,2.83 ± 1.5,4.35 ± 1.8,6.76 ± 2.5
ACGACA,1.74 ± 0.19,1.62 ± 0.86,1.9 ± 0.45
TCCTCG,2.35 ± 1.9,2.52 ± 0.14,3.64 ± 0.61
CCTCCT,2.08 ± 1.7,1.23 ± 0.17,1.29 ± 0.79
GGCTAC,1.69 ± 1.4,1.98 ± 0.51,2.81 ± 1.3
GGGATA,–,0.415 ± 0.34,–
AGTTCA,2.22 ± 0.21,2.82 ± 0.86,4.24 ± 1.9
TATTAA,4.01 ± 2.3,5.12 ± 0.072,6.96 ± 2.6
AATTAA,2.86 ± 2,3.37 ± 0.39,4.73 ± 1.6
ATAAGA,1.69 ± 0.23,2.23 ± 0.39,3.63 ± 1.3
GCACGC,–,–,1.29 ± 1.2
CCCACT,1.87 ± 1.1,1.27 ± 0.14,2.79 ± 0.067
AGCTGG,–,0.38 ± 0.056,0.572 ± 0.15
TTCTAA,5.69 ± 2.2,7.17 ± 1.2,10.6 ± 4.1
GCCCTC,1.81 ± 0.28,2.28 ± 1.4,3.98 ± 1.6
TGCTTC,2.79 ± 0.96,2.83 ± 0.76,3.73 ± 1.2
TAACAG,–,1.33 ± 0.61,2.19 ± 0.52
GACACC,3.17 ± 1.9,3.35 ± 0.2,5.28 ± 1.8
TATACC,1.83 ± 0.44,2.35 ± 0.29,2.84 ± 1.4

Sequence,relative kcat/Km [1],relative kcat/Km [2],relative kcat/Km [3]
TAACTC,1.62 ± 0.57,1.49 ± 0.16,2.26 ± 0.86
ATCTTT,3.55 ± 1.4,4.27 ± 0.42,6.67 ± 2.8
ACCTAT,3.74 ± 1.7,4.66 ± 0.24,6.39 ± 2.5
TTCTTC,4.65 ± 1.6,5.94 ± 0.85,7.95 ± 3.2
GACTAA,4.15 ± 1.9,5.64 ± 1.3,8.21 ± 3.3
TCCCTA,3.22 ± 1.7,3.63 ± 0.34,4.34 ± 1.6
TTCAGG,1.31 ± 0.71,1.12 ± 0.87,2.76 ± 0.9
ATCCAA,3.15 ± 0.43,4.2 ± 1.2,6.3 ± 2.3
AAATAT,1.72 ± 0.35,3.11 ± 0.79,4.74 ± 2.4
CTCTCT,4.48 ± 1,4.84 ± 1.6,7.22 ± 3
GTCTTA,4.14 ± 1.1,5.78 ± 0.74,7.65 ± 2.9
ACATAT,2.86 ± 0.79,4.26 ± 0.58,6.5 ± 3.1
GTGTAA,1.31 ± 0.75,2.41 ± 1.1,2.94 ± 1.5
CTCCGG,1.38 ± 0.85,0.916 ± 0.46,1.27 ± 0.5
TACACA,3.05 ± 1.1,3.7 ± 0.067,5.53 ± 2.6
CCGTAC,3.58 ± 1,4.22 ± 0.54,5.69 ± 2.3
CAAAGG,0.345 ± 0.3,–,–
AGAGAT,0.682 ± 0.45,1.15 ± 0.6,1.75 ± 0.4
TATTAC,3.92 ± 1.1,5.68 ± 0.93,7.86 ± 3.4
CGCCGC,2.62 ± 0.84,3.479 ± 0.016,4.99 ± 2
CCCTAA,3.68 ± 0.17,4.41 ± 1.4,6.7 ± 3.1
CGCGAA,2.89 ± 0.49,3.39 ± 1.2,4.94 ± 1.5
TCCAGA,3.25 ± 0.89,4.62 ± 0.77,7.93 ± 2.3
AGCACC,2.38 ± 0.45,2.12 ± 1.5,3.05 ± 1.8
CCTTTC,2.13 ± 0.9,2.39 ± 0.27,3.08 ± 0.83
ACTGGA,0.346 ± 0.015,–,–

Sequence,relative kcat/Km [1],relative kcat/Km [2],relative kcat/Km [3]
GTCTCT,4.15 ± 1.8,5.51 ± 0.37,7.16 ± 1.8
CTGTTA,2.76 ± 1.4,1.44 ± 1.1,2.19 ± 0.06
TTCGCG,–,2.32 ± 0.79,3.87 ± 0.24
AGAAAA,3.05 ± 0.94,2.65 ± 0.37,3.92 ± 1.1
TCCGAC,3.47 ± 0.1,4.91 ± 1.2,7.68 ± 3
TGTTGA,2.15 ± 0.44,3.32 ± 1.3,5.59 ± 2.1
ATCTGT,–,1.3 ± 1.2,1.76 ± 1.5
GAAGGC,1.24 ± 0.64,–,–
TCATAA,3.15 ± 1.2,4.17 ± 0.67,5.77 ± 2.2
ACGAAA,1.79 ± 0.39,1.66 ± 0.37,2.72 ± 1.1
TCAGCT,1.54 ± 0.23,0.491 ± 0.47,1.24 ± 0.075
GATAAA,1.84 ± 0.48,2.34 ± 0.5,3.8 ± 1.4
TACGAG,–,1.58 ± 0.12,3.95 ± 1.1
ATTGAA,2.28 ± 0.51,2.44 ± 0.32,3.48 ± 1.1
ACCTAG,2.77 ± 2.8,2.93 ± 0.56,4.27 ± 0.99
GACTCG,1.8 ± 1.4,1.87 ± 0.13,3.21 ± 0.58
TCCAGG,–,–,2.14 ± 0.84
TTCTCT,4.43 ± 1.1,6.17 ± 1.4,8.57 ± 3.4
GGAAAC,1.99 ± 1.4,1.61 ± 1.1,2.23 ± 0.17
TCCTTA,3.84 ± 1.5,4.61 ± 0.54,6.32 ± 2.4
TACTCC,3.23 ± 0.81,5.06 ± 1,6.63 ± 2.8
TTCACG,2.05 ± 1.9,2.41 ± 0.2,4.56 ± 1.4
TTTTAG,3.3 ± 2.5,2.5 ± 0.78,4.51 ± 1.2
